Measurements as given in PubChem BioAssay (NCATS).
Records with an inconclusive call do not appear. Entries that show only a call come without a potency. Active and inactive are the calls of the source. The call rests on the fitted dose curve; in most records, active means well fitted curve in the direction sought with a large enough effect; inconclusive means small, poorly fitted or top-dose-only effect, or another doubt; inactive means no such curve, though single readings can be large; an effect the other way counts as inactive or inconclusive.

target: Aldehyde dehydrogenase, mitochondrial (Homo sapiens) (UniProt P05091); assay: qHTS for Inhibitors of the Aldehyde Dehydrogenase Family (ALDH2) Primary screen (AID 2061308); settings: ALDH2 enzyme inhibition qHTS, 1536-well; series mostly up to 56 µM; further: nearly all actives have a fitted effect of over 55% in size; further: potency means the concentration at half of the fitted maximal effect

Compound | Potency
CCOC(=O)[C@@H](N)Cc1ccc(-c2cc(O[C@H](c3ccc(Cl)cc3-n3ccc(C)n3)C(F)(F)F)nc(N)n2)cc1 | inactive
Cc1ccc(-c2ccc(=O)n(CC(=O)N(C)C(C)c3ccco3)c2)cc1 (configuration not stated) | inactive
O=C(Nc1cn[nH]c1-c1nc2ccc(CN3CCOCC3)cc2[nH]1)NC1CC1 | inactive
Cc1ccc(S(=O)(=O)c2ncccc2[N+](=O)[O-])cc1 | 6.31 µM (active)
CCCC1(CCC)CCC2(CCN(CCCN(CC)CC)C2)CC1 | inactive
COCCOC(=O)C1=C(C)NC2=C(C(=O)CC(c3ccccc3OC)C2)C1c1cccc(O)c1 (configuration not stated) | inactive
O=C(N[C@H]1CCC[C@H](CO)C1)C1CCN(c2nc3cc(Cl)c(-c4ccc(Cl)cc4)cc3o2)CC1 | inactive
N#Cc1ccc(COC[C@H]2O[C@@H](n3c(NCc4ccc(Cl)c(Cl)c4)nc4c(N)ncnc43)[C@H](O)[C@@H]2O)cc1 | inactive
CC(=O)NC(c1ccco1)c1cc(Cl)c2ccc(Cl)nc2c1O (configuration not stated) | inactive
c1ccc(Cn2c(-c3ccc(OCC(C4CCNCC4)n4c(-c5ccccc5)nc5ccccc54)cc3)nc3ccccc32)cc1 (configuration not stated) | inactive
Cn1ncc(Cl)c1-c1cc(C(=O)NC(CN)Cc2ccc(F)c(F)c2)oc1Cl (configuration not stated) | inactive
CON(C)C(=O)N1N=C(c2cc(F)ccc2F)S[C@@]1(CCCN)c1ccccc1 | inactive
c1nc(NCC2CCCCO2)c2cc(-c3ccc4c(c3)OCO4)ccc2n1 (configuration not stated) | inactive
NC(=O)C1CCN(c2nc(-c3ccc(N4CCCCC4)nc3)cs2)CC1 | inactive
Cc1cnc(Nc2ccc(CN3CCOCC3)cc2)nc1Nc1cccc(S(=O)(=O)NC(C)(C)C)c1 | inactive
Cc1c(C(=O)OCC2CC2)[nH]c2c1C(=O)CC(c1ccco1)C2 (configuration not stated) | inactive
OCCNC1CCCc2c1[nH]c1ccc(-c3ccccc3)cc21 (configuration not stated) | inactive
CCC(=O)NS(=O)(=O)c1ccc(-c2c(-c3ccccc3)noc2C)cc1 | inactive
Cc1ccc(NS(=O)(=O)c2ccc3c(c2)C(Cl)(Cl)C(=O)N3)cc1C | inactive
N#Cc1c(-c2ccc(Cl)cc2)no[n+]1[O-] | 7.94 µM (active)

Compound | Potency
O=C(c1ccc(F)c(F)c1Nc1ccc(I)cc1F)N1CC(O)([C@@H]2CCCCN2)C1 | inactive
CS(=O)(=O)N1CCN(c2nc(-c3ccc(Br)cc3)cs2)CC1 | inactive
CC(=O)Nc1sc2c(c1-c1nc3ccccc3s1)CCN(C(C)C)C2 | inactive
O=C1c2ccccc2NC(c2ccc(-c3ccc(C(F)(F)F)cc3)o2)N1O (configuration not stated) | 4.47 µM (active)
CNCc1ccc(C)c(NC(=O)c2ccc(Nc3nc(-c4ccccc4)c4ccccc4n3)cc2)c1 | inactive
O=C(Nc1ncc(Cc2ccc(C(F)(F)F)cc2)s1)c1ccc(-c2ccc([N+](=O)[O-])cc2)o1 | inactive
COc1ccc(C(=O)CC2(O)C(=O)Nc3c(Cl)ccc(Cl)c32)cc1 (configuration not stated) | inactive
CCOc1ccc(NC(=O)NCC2CCCN2c2ccc(OC)cc2)cc1 (configuration not stated) | inactive
Cc1cnc(-c2ccccc2C(C)C)nc1NCc1ccc(-n2ccnn2)cc1 | inactive
Cn1ncc(Cl)c1-c1cc(C(=O)N[C@H](CN)Cc2ccc(F)c(F)c2)sc1Cl | inactive
Cc1c(NC(=O)OC[C@@H]2COCCN2)cn2ncnc(Nc3ccc4c(cnn4Cc4cccc(F)c4)c3)c12 | inactive
c1nc(NCC2CCCOC2)c2cc(-c3ccc4c(c3)OCO4)ccc2n1 (configuration not stated) | inactive
C=C(c1ccc(C(=O)O)cc1)c1cc2c(cc1C)C(C)(C)CCC2(C)C | inactive
Cc1ccc(CNc2ccc(N3CCOCC3)cc2)cc1 | inactive
COc1ccc(C2=Nn3c(nnc3-c3ccc(OC)cc3OC)SC2)cc1 | inactive
C[C@H]1O[C@@H](O[C@H]2[C@@H](O)C[C@H](O[C@H]3[C@@H](O)C[C@H](O[C@H]4CC[C@@]5(C)[C@H](CC[C@@H]6[C@@H]5C[C@@H](O)[C@]5(C)[C@@H](C7=CC(=O)OC7)CC[C@]65O)C4)O[C@@H]3C)O[C@@H]2C)C[C@H](O)[C@@H]1O | inactive
Cc1[nH]c2ccccc2c1CCNCc1ccc(/C=C/C(=O)NO)cc1 | inactive
O=S(=O)(Nc1nccs1)c1ccc(Nc2nc(-c3ccc(F)cc3)cs2)cc1 | inactive
COC(C)(C)CCn1nc(Nc2c(C)cccc2C)c2cnc(Nc3ccc(OCCN4CCCC4)c(F)c3)nc21 | inactive
CC(=O)Nc1ccc(-c2csc(N3CCC(C(N)=O)CC3)n2)cc1 | inactive

target: Retinaldehyde dehydrogenase 3 (Homo sapiens) (UniProt P47895); assay: qHTS for Inhibitors of the Aldehyde Dehydrogenase Family (ALDH1A3) Validation screen (AID 2061312); settings: ALDH1A3 enzyme inhibition qHTS validation, fluorescence; series mostly up to 84.7 µM; further: nearly all actives have a fitted effect of over 45% in size

Compound | Potency
CCOC(=O)[C@@H](N)Cc1ccc(-c2cc(O[C@H](c3ccc(Cl)cc3-n3ccc(C)n3)C(F)(F)F)nc(N)n2)cc1 | inactive
O=C(Nc1cn[nH]c1-c1nc2ccc(CN3CCOCC3)cc2[nH]1)NC1CC1 | inactive
CCCC1(CCC)CCC2(CCN(CCCN(CC)CC)C2)CC1 | inactive
COCCOC(=O)C1=C(C)NC2=C(C(=O)CC(c3ccccc3OC)C2)C1c1cccc(O)c1 (configuration not stated) | inactive
O=C(N[C@H]1CCC[C@H](CO)C1)C1CCN(c2nc3cc(Cl)c(-c4ccc(Cl)cc4)cc3o2)CC1 | inactive
N#Cc1ccc(COC[C@H]2O[C@@H](n3c(NCc4ccc(Cl)c(Cl)c4)nc4c(N)ncnc43)[C@H](O)[C@@H]2O)cc1 | inactive
c1ccc(Cn2c(-c3ccc(OCC(C4CCNCC4)n4c(-c5ccccc5)nc5ccccc54)cc3)nc3ccccc32)cc1 (configuration not stated) | inactive
Cn1ncc(Cl)c1-c1cc(C(=O)NC(CN)Cc2ccc(F)c(F)c2)oc1Cl (configuration not stated) | inactive
CON(C)C(=O)N1N=C(c2cc(F)ccc2F)S[C@@]1(CCCN)c1ccccc1 | inactive
Cc1cnc(Nc2ccc(CN3CCOCC3)cc2)nc1Nc1cccc(S(=O)(=O)NC(C)(C)C)c1 | inactive
OCCNC1CCCc2c1[nH]c1ccc(-c3ccccc3)cc21 (configuration not stated) | inactive
CCC(=O)NS(=O)(=O)c1ccc(-c2c(-c3ccccc3)noc2C)cc1 | inactive
O=C(c1ccc(F)c(F)c1Nc1ccc(I)cc1F)N1CC(O)([C@@H]2CCCCN2)C1 | inactive
CNCc1ccc(C)c(NC(=O)c2ccc(Nc3nc(-c4ccccc4)c4ccccc4n3)cc2)c1 | inactive
COc1ccc(C(=O)CC2(O)C(=O)Nc3c(Cl)ccc(Cl)c32)cc1 (configuration not stated) | inactive
Cc1cnc(-c2ccccc2C(C)C)nc1NCc1ccc(-n2ccnn2)cc1 | inactive
Cn1ncc(Cl)c1-c1cc(C(=O)N[C@H](CN)Cc2ccc(F)c(F)c2)sc1Cl | inactive
Cc1c(NC(=O)OC[C@@H]2COCCN2)cn2ncnc(Nc3ccc4c(cnn4Cc4cccc(F)c4)c3)c12 | inactive
C=C(c1ccc(C(=O)O)cc1)c1cc2c(cc1C)C(C)(C)CCC2(C)C | inactive
C[C@H]1O[C@@H](O[C@H]2[C@@H](O)C[C@H](O[C@H]3[C@@H](O)C[C@H](O[C@H]4CC[C@@]5(C)[C@H](CC[C@@H]6[C@@H]5C[C@@H](O)[C@]5(C)[C@@H](C7=CC(=O)OC7)CC[C@]65O)C4)O[C@@H]3C)O[C@@H]2C)C[C@H](O)[C@@H]1O | inactive
Cc1[nH]c2ccccc2c1CCNCc1ccc(/C=C/C(=O)NO)cc1 | inactive
COC(C)(C)CCn1nc(Nc2c(C)cccc2C)c2cnc(Nc3ccc(OCCN4CCCC4)c(F)c3)nc21 | inactive
